This passage reports composite z-score and z-score results from PubChem BioAssay.

Assay [1] concerns Human papillomavirus type 1a protein E7 (residues 44-93). Put plainly: HPV1a E7 fragment binders on microarrays, primary screen, biochemical, small-molecule microarray, residues 44-93, 635 nm fluorescence (AID 1108).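 Also: E7 fragment applied at 1 µg/mL in TBST for 1 h at 4 C; score combines spot fluorescence with its signal to noise ratio.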 The settings on record: small-molecule microarray binding, fluorescence 635 nm; higher = more signal.
Assay [2] is described as follows: modulators of HCV replicon luciferase signal, primary screen, HCV replication inhibitor project, Huh7 cells, luciferase reporter (AID 1109).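 Also: huh7 hepatoma cells harbouring a luciferase neomycin HCV replicon reporter; luciferase luminescence as measure of HCV replicon replication; test concentration not given here.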 The conditions noted are these: 48 h, higher = more signal.
Assay [3] addresses Left-right determination factor 2 (Homo sapiens) (UniProt O00292). Put plainly: LEFTY2 binders on small-molecule microarrays, primary screen, biochemical, small-molecule microarray, 635 nm fluorescence scan (AID 1110). The settings on record: LEFTY2 binding, higher = more signal.
Assay [4] deals with Calmodulin-1 (Homo sapiens) (UniProt P0DP23). The experiment in a line: CALM1 binders on microarrays, EGTA buffer, profiling panel, biochemical, small-molecule microarray, Cy5-labelled CALM1 (AID 1111).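 Also: labelled calmodulin applied in Tris saline Tween buffer holding calcium plus EGTA and DTT.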 The settings on record: Cy5-CALM1 binding fluorescence, higher = more signal.
The target is the same in assay [5]. The experiment in a line: calcium-bound CALM1 binders on microarrays, profiling panel, artefact control for SMM control-protein annotation, biochemical, small-molecule microarray, Cy5-labelled CALM1, plus calcium (AID 1112).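 Also: score merges spot fluorescence with signal to noise from triplicate slides.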 The settings on record: Cy5-CALM1 binding fluorescence, higher = more signal.
Assay [6] is described as follows: small-molecule microarray binders of probe aWnt5a, primary screen, biochemical, biotinylated probe, 635/667 nm fluorescence (AID 1113).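 Also: score merges 667 nm fluorescence intensity with signal-to-noise per printed feature.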 The conditions noted are these: higher = more signal.
The nature of assay [7]: small-molecule microarray binders of probe aShh, primary screen, biochemical, biotinylated probe, 635/667 nm fluorescence (AID 1114).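 Also: probe is biotin-labelled aShh protein from a stem cell growth factor screen; measures binding of labelled protein to compounds printed on the slide; score merges feature fluorescence at 667 nm with signal-to-noise.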 The settings on record: higher = more signal.
Assay [8] is described as follows: small-molecule microarray binders of probe aNog, primary screen, biochemical, biotinylated probe, 635/667 nm fluorescence (AID 1115).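 Also: probe is biotinylated aNog protein used at 0.15 µg/mL for 1 h at 4 C; z-score combines 667 nm fluorescence of each spot with its signal to noise.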 The conditions noted are these: higher = more signal.
Assay [9] has as its target Torsin-1A-interacting protein 1 (Homo sapiens) (UniProt Q5JTV8). Put plainly: LAP1 binders from COS7 cell lysate, primary screen, small-molecule microarray, 635/667 nm fluorescence (AID 1116). The settings on record: COS7-hLAP1 lysate binding, 635 nm fluorescence, higher = more signal.
For assay [10], the target named is Alpha-bungarotoxin (Bungarus multicinctus) (UniProt P60615). The experiment in a line: alpha-bungarotoxin binders on microarray, profiling panel, artefact control for SMM control protein annotation, biochemical, small-molecule microarray, Alexa647 label, 635/667 nm fluorescence (AID 1117). The settings on record: alpha-BTX-A647 binding fluorescence, higher = more signal.
Sequence of Alpha-bungarotoxin (Bungarus multicinctus) (P60615 whole entry, looked up): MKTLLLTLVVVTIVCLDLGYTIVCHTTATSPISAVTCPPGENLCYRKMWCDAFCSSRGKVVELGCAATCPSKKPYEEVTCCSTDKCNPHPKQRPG

Sequence of Left-right determination factor 2 (Homo sapiens) (O00292 whole entry, looked up): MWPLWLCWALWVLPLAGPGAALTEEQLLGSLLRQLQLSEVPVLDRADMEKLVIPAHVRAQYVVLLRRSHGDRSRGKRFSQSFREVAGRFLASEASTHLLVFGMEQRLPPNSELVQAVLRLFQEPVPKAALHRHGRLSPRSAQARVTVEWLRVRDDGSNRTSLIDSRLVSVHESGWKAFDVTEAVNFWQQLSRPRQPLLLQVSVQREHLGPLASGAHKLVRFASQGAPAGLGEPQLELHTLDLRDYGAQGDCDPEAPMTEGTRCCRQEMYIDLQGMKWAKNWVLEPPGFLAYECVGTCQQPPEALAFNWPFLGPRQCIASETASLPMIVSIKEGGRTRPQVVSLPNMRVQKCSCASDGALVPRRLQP
Sequence of Torsin-1A-interacting protein 1 (Homo sapiens) (Q5JTV8 whole entry, looked up): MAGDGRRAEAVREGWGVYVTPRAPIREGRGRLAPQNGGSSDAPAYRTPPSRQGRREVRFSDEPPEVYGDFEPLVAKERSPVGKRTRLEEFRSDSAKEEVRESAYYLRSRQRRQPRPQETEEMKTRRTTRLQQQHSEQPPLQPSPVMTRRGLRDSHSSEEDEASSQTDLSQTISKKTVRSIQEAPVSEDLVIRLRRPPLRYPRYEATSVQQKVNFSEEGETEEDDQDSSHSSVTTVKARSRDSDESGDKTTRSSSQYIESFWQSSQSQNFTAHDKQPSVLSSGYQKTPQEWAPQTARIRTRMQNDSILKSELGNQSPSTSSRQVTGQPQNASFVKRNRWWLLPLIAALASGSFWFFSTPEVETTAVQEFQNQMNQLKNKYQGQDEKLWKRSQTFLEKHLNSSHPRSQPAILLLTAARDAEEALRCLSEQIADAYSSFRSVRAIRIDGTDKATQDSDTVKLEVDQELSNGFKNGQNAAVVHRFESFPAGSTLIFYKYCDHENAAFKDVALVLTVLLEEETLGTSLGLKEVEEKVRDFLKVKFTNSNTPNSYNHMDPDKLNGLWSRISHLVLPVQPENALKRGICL

Turning to `CCCC=C(CCC)[C@@H](NC(=O)c1ccc(C(F)(F)F)cc1)c1ccccc1`, the composite z-score was 1.17 in assay [1]; -0.0957 in assay [3]; 0.815 in assay [4]; 0.793 in [5]; 0.0094 in [6]; 0.213 in assay [7]. Further, the composite z-score is 0.644 in assay [8], 0.432 in assay [9] and 0.25 in assay [10]. Moreover, in [2], the z-score is -1.43.
On to `[N-]=[N+]=Nc1ccccc1C[C@@]1(C(=O)N2CCOCC2)N=C(c2ccc(OCCCO)cc2)O[C@@H]1c1ccccc1N=[N+]=[N-]`, for which the composite z-score in assay [1] is 0.457; in [3] it was 0.095; in assay [4], 1.04; in [5] it was 0.804; in assay [6], -0.0398; in assay [7] it was 0.102. Besides, the composite z-score in [8] stood at 0.293; in [9], 0.842; in assay [10] it was 2. The z-score in assay [2] was -2.29.
For the compound `COc1ccc([Si](C)(C)[C@H]2[C@H](CCO)O[C@@]3(C(=O)N(Cc4ccccc4)c4ccc(N5C(=O)c6cccc7cccc5c67)cc43)[C@@H]2C)cc1`, the composite z-score in [1] is -0.137; in assay [3], -0.681; in assay [4], 0.793; in assay [5], 0.906; in [6], -0.124; in assay [7] it was -0.0769. The composite z-score was 0.0936 in assay [8], 0.461 in assay [9] and 0.524 in assay [10]. The compound further gave a z-score in assay [2] of -4.5.
In the case of `CC(C)(C)OC(=O)CC[C@]1(C(=O)N2CCCCC2)N=C(c2ccc(OCCCO)cc2)O[C@H]1c1ccccc1`, the composite z-score in assay [1] is 1.37; in [3], 0.538; in [4], 1.68; in [5], -0.0194; in assay [6], 0.0919; in [7], -0.138. For the same compound, the composite z-score in assay [8] worked out at 0.248; in assay [9], 1.89; in assay [10], 2.02. The compound also had a z-score in assay [2] of -1.66.
On to `C=CCC(OC(C)=O)[C@@H]1[C@@H](N(Cc2ccc(-c3cccc(C(F)(F)F)c3)o2)C(=O)Cc2ccc(F)cc2)c2cc(OCCCO)ccc2N1C(=O)c1ccc(-c2ccccc2)cc1` (stereo not given in full), for which the composite z-score was -0.741 in assay [1]; -0.689 in assay [3]; -0.679 in [4]; 0.671 in assay [5]; -0.154 in assay [6]; 0.0899 in assay [7]. Further, the results for the composite z-score in [8], in assay [9] and in [10] were 0.172, 0.14 and -0.227, respectively. This compound also returned a z-score in assay [2] of -0.583.
Turning to `C[C@H]1COC(=O)[C@@H]2CCCN2C(=O)[C@@H](C)COC(=O)[C@@H]2CCCN2C1=O`, the composite z-score in assay [1] was -0.663; in [3] it was 0.417; in [4], -0.835; in assay [5], -1.09; in assay [6] it was -0.124; in [7], -0.0626. Further, the composite z-score in [8] is -0.367; in assay [9] it was -0.392; in assay [10] it was -0.394. Further, in assay [2], the z-score is -0.004.
Turning to `O=C1OCCC/C=C\[C@H]2OC34C=CCN(CCN5CCOCC5)C(=O)[C@H]3N(CCCCCO)C(=O)[C@@H]4C12` (stereo not given in full), the composite z-score in assay [1] is -0.827; in assay [3], -1.37; in [4] it was -0.725; in assay [5], -1.26; in [6], -0.226; in [7] it was -0.147. Moreover, the values for the composite z-score in [8], in assay [9] and in assay [10] were -0.356, -0.849 and -0.918, respectively. The same compound registered a z-score in assay [2] of -0.953.
Turning to `CO[C@H]1COC(=O)CC=C[C@H](C)[C@@H](OC)COC(=O)CC=C[C@@H]1C`, the composite z-score is -0.366 in assay [1]; 0.724 in assay [3]; -1.61 in [4]; -1.87 in assay [5]; -0.181 in assay [6]; 0.126 in assay [7]. In addition, the composite z-score in assay [8] was -0.63; in assay [9], -0.0807; in assay [10] it was -0.86. Also, the z-score in [2] is -0.0985.
In the case of `O=C(N1CCCCC1)[C@@]1(CCS(=O)(=O)c2ccccc2)N=C(c2ccc(OCCCO)cc2)O[C@H]1c1ccccc1`, the composite z-score in assay [1] is 1.48; in assay [3] it was -0.197; in [4], -0.215; in assay [5], -0.688; in [6], 0.212; in assay [7] it was 0.427. Moreover, the composite z-score in [8] was -0.133; in assay [9], 1.77; in [10], -0.0166. This compound came in with a z-score in [2] of -3.07.
`C[N+](C)(C)CCCCNC(=O)[C@H]1C[C@H]2C(=O)NCC(=O)N2[C@H]1c1cccc(OCCO)c1`: the composite z-score in assay [1] is 0.296; in assay [3] it was 1.17; in assay [4] it was -1.68; in assay [5] it was -1.96; in assay [6], 0.0618; in assay [7], 0.147. Moreover, the composite z-score is -0.178 in assay [8], 0.724 in assay [9] and 0.804 in [10]. This compound also showed a z-score in assay [2] of -0.651.
As to `CCCC[C@@H]1C[C@H]1[C@@H](NC(=O)c1cccs1)c1ccc(Cl)cc1`, the composite z-score in [1] is -0.416; in assay [3], -1.19; in assay [4], 0.27; in [5], 0.696; in [6] it was 0.0095; in [7], -0.0578. Besides, the composite z-score is 0.46 in [8], -0.939 in assay [9] and -1.37 in assay [10]. Also, in assay [2], the z-score is -1.27.
Turning to `C=CCN(C(=O)C1N(c2ccc(CCO)cc2)C(=O)C2C(C(=O)O)C3C=CC21O3)C(C)(C)C` (stereo not given), the composite z-score was -0.266 in assay [1]; -2.38 in assay [3]; -0.428 in assay [4]; 0.966 in assay [5]; -0.287 in [6]; -0.27 in [7]. The composite z-score was -0.219 in [8], 1.71 in assay [9] and -2.69 in assay [10]. Also, the z-score in assay [2] amounted to 0.333.
`C[C@]1(C(=O)NCc2ccccc2)c2ccccc2C(=O)N(Cc2cc(C(F)(F)F)cc(C(F)(F)F)c2)[C@H]1c1ccc(CO)cc1`: the composite z-score was 1.1 in assay [1]; 0.159 in assay [3]; 0.956 in assay [4]; 0.844 in assay [5]; -0.0519 in assay [6]; 1.39 in assay [7]. Moreover, the composite z-score was -0.0047 in assay [8], 0.541 in assay [9] and 0.615 in assay [10]. In [2], this compound registered a z-score of -2.06.
In the case of `COCCOC(=O)N1C(=O)[C@@]2(c3cc(C#CCC(C(=O)OC)C(=O)OC)ccc31)[C@H](C(=O)N1CCN(c3ncccn3)CC1)[C@H]1C(=O)O[C@H](c3ccccc3)[C@H](c3ccccc3)N1[C@@H]2c1ccc(O)cc1`, the composite z-score in assay [1] was 0.435; in assay [3], 0.394; in assay [4] it was 1.22; in [5], 0.601; in [6], 0.0077; in assay [7] it was 0.272. Moreover, the composite z-score in assay [8] amounted to 0.0574; in assay [9], 0.518; in assay [10], 1.71. In addition, the z-score in assay [2] was -0.513.
On to `CCC(=O)[C@]12O[C@@]3([C@@H]4C(=O)OCC[C@@H]41)N(Cc1ccccc1)C(C)=C(C(=O)OC)[C@@H](c1ccccc1)N3C2=O`, for which the composite z-score in [1] was -2.88; in assay [3] it was 0.271; in assay [4], -0.146; in assay [5] it was -0.0047; in assay [6], -0.16; in assay [7], -0.0653. Further, the composite z-score in assay [8] was -0.196; in assay [9] it was -0.398; in assay [10] it was -0.621. This compound also yielded a z-score in assay [2] of 0.286.
